Results taken from ChEMBL document CHEMBL1157539, “Thousands of chemical starting points for antimalarial lead identification” (Nature, 2010).

The compounds below were run on Plasmodium falciparum (assay: GSK_TCMDC: Inhibition of Plasmodium falciparum Dd2 in whole red blood cells, using parasite LDH activity as an index of growth. Test compounds present at 2uM).
Type: functional

Structure (SMILES)	Inhibition
Cn1cccc1C(=O)C(=O)Nc1cccc(-c2ccc(-c3nc4cc(C(F)(F)F)ccc4[nH]3)cc2)c1	27%
O=C(O)C[C@H](NC(=O)[C@@H]1CCCN1C(=O)c1cccc(-c2ccc(Cl)c(Cl)c2)c1)C(=O)O	0%
O=C(c1ccc([N+](=O)[O-])o1)N1CCN(c2ccccc2)CC1	72%
Cc1ccc(C(C)C)c(Oc2ccc3nc(N)nc(N)c3c2)c1	33%
Clc1ccc2c(NCc3ccccc3)ccnc2c1	100%
CC(Nc1ccc2c(c1)OCCO2)C(=O)Nc1cc(C(F)(F)F)ccc1N1CCOCC1 (stereo not drawn)	70%
C=CCOC(=O)N1CCC(CNCc2ccc(-c3ccc(-c4nc5ccccc5[nH]4)s3)cc2)C1.O=C(O)C(F)(F)F (stereo not drawn)	76%
COc1ccc2ncc(F)c(CCN3CCC(NCc4ccc5c(c4)CCO5)CC3)c2n1.Cl	30%
Cc1cccn2c(=O)c3cc(C(=O)NC(C)c4ccccc4)c(=N)n(CCN4CCOCC4)c3nc12 (stereo not drawn)	5%
C#CCNCc1ccc(-c2ccc(-c3nc4cc(C(F)(F)F)ccc4[nH]3)s2)cc1.O=C(O)C(F)(F)F	28%
CCN(CC)CCN(Cc1ccc(-c2ccc(Cl)s2)cc1)C(=O)Cn1c(CCc2cccc(F)c2F)nc(=O)c2ccccc21.O=C(O)C(O)C(O)C(=O)O	27%
O=C(Cc1ccccn1)Nc1cccc(-c2cccc(-c3nc4cc(C(F)(F)F)ccc4[nH]3)c2)c1	22%
Cc1cc(NC(=O)Nc2cccc(N(C)C)c2)c2ccccc2n1	95%

These compounds were tested on HepG2 (assay: GSK_TCMDC: Percent inhibition of human HepG2 cell line. Test compounds present at 10uM.).
Type: functional

Structure (SMILES)	Inhibition
CC(C)NCc1ccc(-c2cccc(NC(=O)c3ccc(F)cc3)c2)cc1.O=C(O)C(F)(F)F	28%
COCC(=O)N(Cc1ccccc1-c1cccc(CNCc2ccc3c(c2)OCO3)c1)C1CCN(Cc2ccccc2)CC1.O=C(O)C(F)(F)F	33%
O=C(/C=C/c1ccccc1)N1CCOC(CCN2CCC(c3ccccc3)CC2)(c2ccc(Cl)c(Cl)c2)C1 (stereo not drawn)	4%
CNC(=O)c1cnc(Nc2ccc3[nH]c(=O)[nH]c3c2)nc1Nc1cccc(OC(C)C)c1.O=C(O)C(F)(F)F	18%
NC(=O)c1sc(-n2cnc3ccccc32)cc1OCc1ccccc1[N+](=O)[O-]	10%
O=C(/C=C/c1ccc(Cl)c(Cl)c1)NCCCCCN1CCCN(C(=S)Nc2ccc(Cl)c(Cl)c2)CC1	16%
O=C(/C=C/c1ccc(Cl)cc1)NCCCCCN1CCN(C(=O)Nc2ccc(Cl)c(C(F)(F)F)c2)CC1	18%
Cl.O=c1cc(NCCCNCc2cc3c(Cl)cc(Cl)cc3[nH]2)[nH]c2ccccc12	0%
CCN(CCN(C)C)Cc1ccc(-c2ccc(NS(=O)(=O)c3cccc(Cl)c3)cc2)cc1.O=C(O)C(F)(F)F	43%
Cc1cccc2nc(-c3ccc(-c4cccc(NC(=O)C(C)CN5CCN(C)CC5)c4)cc3)[nH]c12 (stereo not drawn)	5%
COc1ccc2nccc([C@@H](O)CN3CCC(NCc4ccc5nc[nH]c(=O)c5c4)CC3)c2c1.O=C(O)C(=O)O	12%
N#Cc1ccc(-c2ccc(C(=O)NC3CCN(CCN4CCC(c5cn(CCOC6CCCCO6)c6ccccc56)CC4)CC3)cc2)cc1 (stereo not drawn)	48%
COc1ccccc1C1CCN(C2CCC(NC(=O)c3cc(-c4ccc(Cl)cc4)cs3)CC2)CC1 (stereo not drawn)	61%
Cc1ccc2[nH]c(C)cc(=NN=Cc3cccc(F)c3)c2c1	6%
O=C(Nc1ccc(N2CCN(Cc3c[nH]c4cc(F)ccc34)CC2)cc1)c1ccccc1-c1ccc(C(F)(F)F)cc1	20%
CCCCCN1CCC(NS(=O)(=O)c2ccc(C(=O)Nc3cccc(C(F)(F)F)c3)cc2)C1.O=C(O)C(F)(F)F (stereo not drawn)	14%
O=C(Nc1ccc(C(=O)Oc2ccc3ccccc3c2)cc1)N[C@@H](Cc1ccc(O)cc1)C(=O)NC1CCN(Cc2ccc(O)cc2)C1.O=C(O)C(F)(F)F (stereo partly drawn)	1%
O=C(NCCCCCN1CCC(c2c[nH]c3ccccc23)CC1)c1ccc(Cl)c(Cl)c1	48%
O=C(/C=C/c1ccc(Cl)cc1)NCCCCCN1CCCN(C(=O)Nc2ccc(F)c(Cl)c2)CC1	29%
COc1ccc(CN2CCC(CNCCc3ccccc3Oc3ccccc3)CC2)cc1.O=C(O)C(F)(F)F	99%

Structure (SMILES)	Inhibition
COc1ccc2[nH]ccc(=NN=Cc3ccc(Cl)cc3)c2c1	9%
O=C(Cn1c(SCc2cccc(F)c2F)cc(=O)c2ccccc21)N(CCn1ccnc1)Cc1ccc(-c2ccc(C(F)(F)F)cc2)cc1	20%
CC(C)(CNC(=O)[C@@H]1CCCN(CCOc2ccc(Cl)cc2)C1)c1nc(-c2ccc(Cl)c(O)c2)c(-c2ccncc2)[nH]1.Cl	58%
COc1ccc2nccc(NCC3(O)CCC(NCc4cc5c(cn4)OCCO5)CC3)c2n1.Cl (stereo not drawn)	15%
Cc1cc2ncn(-c3ccnc(N4CCN(CCCN5CCCC5)CC4)n3)c2cc1C.O=C(O)C(F)(F)F	24%
COc1ccc2ncc(C)c(CCN3CCC(NCc4ccc5c(n4)NC(=O)CS5)CC3)c2c1.Cl	14%
C=C[C@H]1CN(CCCCCCC)CC[C@H]1CC(=O)Nc1cnnc2ccc(OC)cc12.O=C(O)C(=O)O	12%
Cn1cccc1C(=O)C(=O)Nc1cccc(-c2ccc(-c3nc4cc(C(F)(F)F)ccc4[nH]3)cc2)c1	62%
O=C(O)C[C@H](NC(=O)[C@@H]1CCCN1C(=O)c1cccc(-c2ccc(Cl)c(Cl)c2)c1)C(=O)O	0%
O=C(c1ccc([N+](=O)[O-])o1)N1CCN(c2ccccc2)CC1	44%
Cc1ccc(C(C)C)c(Oc2ccc3nc(N)nc(N)c3c2)c1	61%
Clc1ccc2c(NCc3ccccc3)ccnc2c1	40%
CC(Nc1ccc2c(c1)OCCO2)C(=O)Nc1cc(C(F)(F)F)ccc1N1CCOCC1 (stereo not drawn)	0%
C=CCOC(=O)N1CCC(CNCc2ccc(-c3ccc(-c4nc5ccccc5[nH]4)s3)cc2)C1.O=C(O)C(F)(F)F (stereo not drawn)	29%
COc1ccc2ncc(F)c(CCN3CCC(NCc4ccc5c(c4)CCO5)CC3)c2n1.Cl	20%
Cc1cccn2c(=O)c3cc(C(=O)NC(C)c4ccccc4)c(=N)n(CCN4CCOCC4)c3nc12 (stereo not drawn)	6%
C#CCNCc1ccc(-c2ccc(-c3nc4cc(C(F)(F)F)ccc4[nH]3)s2)cc1.O=C(O)C(F)(F)F	37%
CCN(CC)CCN(Cc1ccc(-c2ccc(Cl)s2)cc1)C(=O)Cn1c(CCc2cccc(F)c2F)nc(=O)c2ccccc21.O=C(O)C(O)C(O)C(=O)O	24%
O=C(Cc1ccccn1)Nc1cccc(-c2cccc(-c3nc4cc(C(F)(F)F)ccc4[nH]3)c2)c1	26%
Cc1cc(NC(=O)Nc2cccc(N(C)C)c2)c2ccccc2n1	0%
